The values that follow come from PubChem BioAssay.

The test system of test [1] is XIP peptide (Xip251-270) binding. The test can be described thus: small-molecule binders of XIP peptide, primary screen, biochemical, small-molecule microarray, fluorescence 635/667 nm, 0.1 µg/mL protein (AID 1182). To be noted: fluorescent protein binding, 635 nm, higher = more signal, called active from +8 up or from −8 down.
The subject of another test is XIP peptide (Xip251-270). The test can be described thus: small-molecule binders of XIP peptide, primary screen, biochemical, small-molecule microarray, fluorescence 635/667 nm, 0.5 µg/mL protein (AID 1183). The following applies: small-molecule microarray binding, fluorescence 635 nm; higher = more signal.
Test [2] can be described thus: Plasmodium falciparum growth inhibition, primary screen, strain 3D7, DAPI fluorescence, 100 nL (AID 1184).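 Further: parasites grown inside human red blood cells in medium with human serum.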 To be noted: P. falciparum 3D7 growth, 3 d, higher = more signal.
For test [3], the target named is Homeobox protein Hox-A13 (Mus musculus) (UniProt Q62424). The test can be described thus: inhibitors of HoxA13-DNA binding, primary screen, biochemical, fluorescence polarization, labeled oligonucleotide (AID 1185). The following applies: 15 min, higher = more signal, called active from +8 up or from −8 down. A general note: In fluorescence polarisation assays a small probe gives low polarisation when free and higher when bound to something large.

Test [4] is described as follows: inhibitors of hydroxyurea-induced Chk1 phosphorylation, primary screen, imaging, HeLa, phospho-Chk1 antibody, percent positive cells (AID 1186). To be noted: hydroxyurea-induced phospho-Chk1 immunofluorescence imaging, higher = more signal.
Test [5] is described as follows: inhibitors of hydroxyurea-induced Chk1 phosphorylation, primary screen, imaging, HeLa, phospho-Chk1 nuclear intensity (AID 1187). To be noted: hydroxyurea-induced phospho-Chk1 immunofluorescence imaging, higher = more signal.

Calls of active or inactive are those of the source. Unless noted, how the calls were made is not given here.

Homeobox protein Hox-A13 (Mus musculus), sequence (Q62424 whole entry, looked up): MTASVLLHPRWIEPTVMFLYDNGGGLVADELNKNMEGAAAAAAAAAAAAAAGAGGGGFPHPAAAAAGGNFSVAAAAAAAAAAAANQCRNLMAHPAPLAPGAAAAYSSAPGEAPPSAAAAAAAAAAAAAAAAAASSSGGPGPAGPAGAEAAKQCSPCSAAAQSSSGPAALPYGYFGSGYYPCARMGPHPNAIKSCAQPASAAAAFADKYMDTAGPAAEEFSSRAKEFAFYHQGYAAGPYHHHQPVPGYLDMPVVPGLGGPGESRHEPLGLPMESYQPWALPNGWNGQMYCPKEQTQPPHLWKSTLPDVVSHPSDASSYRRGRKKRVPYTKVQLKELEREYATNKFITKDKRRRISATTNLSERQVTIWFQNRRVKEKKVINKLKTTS

As to `COC(=O)C(CC#Cc1ccc2c(c1)[C@]1(C(=O)N2)[C@H](c2ccccc2OCCO)N2[C@H](c3ccccc3)[C@H](c3ccccc3)OC(=O)[C@H]2[C@@H]1C(=O)N1CCN(c2ncccn2)CC1)C(=O)OC`, the composite z-score in test [1] is -0.0996 (inactive); in the test on XIP peptide (Xip251-270), 0.539. Moreover, the z-score in test [2] was -2.27; in test [3], -1.41 (inactive); in test [4], 0.0162 (inactive); in test [5], -0.581 (inactive).
For `C=CCN1C(=O)[C@@]2(O[C@@H](CCO)[C@H]([Si](C)(C)c3ccc(OC)cc3)[C@H]2C)c2cc(N3CCCCC3=O)ccc21`, the composite z-score is 0.561 (inactive) in test [1] and 0.625 in the test on XIP peptide (Xip251-270). In addition, the z-score in test [2] was -2.42; in test [3], -6.02 (inactive); in test [4], -1.22 (inactive); in test [5] it was -0.485 (inactive).
With `COc1cccc(C)c1NC(=O)O[C@H]1[C@H](OC(=O)Nc2ccccc2)[C@@H](OC(=O)Nc2ccccc2)[C@@H](OC)O[C@@H]1CO`, the composite z-score is 1.3 (inactive) in test [1] and 0.912 in the test with XIP peptide (Xip251-270). For the same compound, the z-score in test [2] is -2.57; in test [3], -4.95 (inactive); in test [4], -0.515 (inactive); in test [5], -0.515 (inactive).
Turning to `O=C1O[C@H](c2ccccc2)[C@H](c2ccccc2)N2[C@H]1[C@@H](C(=O)N1CCN(c3ncccn3)CC1)[C@]1(C(=O)Nc3ccc(C#CC4(O)CCCCCC4)cc31)[C@H]2c1ccc(O)cc1`, the composite z-score was 1.48 (inactive) in test [1] and 0.817 in the test with XIP peptide (Xip251-270). Further, the z-score is -0.797 in test [2], -1.28 (inactive) in test [3], -0.168 (inactive) in test [4] and -0.101 (inactive) in test [5].
For the compound `COCCCNC(=O)[C@]1(Cc2ccccc2CN=[N+]=[N-])N=C(c2ccc(OCCCO)cc2)O[C@@H]1c1ccccc1N=[N+]=[N-]`, the composite z-score was 0.228 (inactive) in test [1] and -0.184 in the test on XIP peptide (Xip251-270). Further, the z-score in test [2] is -2.03; in test [3], -0.994 (inactive); in test [4], -0.364 (inactive); in test [5], -0.601 (inactive).
Take `CN1C(=O)C2C=CC(C(O)c3ccc([N+](=O)[O-])cc3)N(Nc3ccccc3)C2C1=O` (configuration not stated): the figures for the composite z-score (in test [1]; in the test with XIP peptide (Xip251-270)) were 0.924 (inactive) and 0.818, respectively. The z-score in test [2] is -0.219; in test [3], -4.24 (inactive); in test [4], 0.533 (inactive); in test [5] it was 0.397 (inactive).
Consider `CC(C)c1ccc(NN2C(C(O)C3=C[C@H]4C[C@@H](C3)C4(C)C)C=CC3C(=O)N(c4ccccc4)C(=O)C32)cc1` (some centres not stated), for which the composite z-score in test [1] is 1.35 (inactive); in the test with XIP peptide (Xip251-270), 0.464. Moreover, the z-score was -0.0979 in test [2], -2.33 (inactive) in test [3], -0.0307 (inactive) in test [4] and -0.257 (inactive) in test [5].
Turning to `CCOC(=O)C[C@H]1[C@H](OC(=O)Cc2ccc3c(c2)OCO3)[C@@H](NC(=O)CC(C)C)c2cc(OCCCO)ccc2N1C(=O)c1ccc2ccccc2n1`, the composite z-score was 0.216 (inactive) in test [1] and 0.784 with XIP peptide (Xip251-270). Moreover, the z-score was -2.04 in test [2], -4.65 (inactive) in test [3], -0.0615 (inactive) in test [4] and 0.252 (inactive) in test [5].
Consider `O=C1O[C@H](c2ccccc2)[C@H](c2ccccc2)N2[C@H]1[C@@H](C(=O)Nc1nc3ccccc3s1)[C@]1(C(=O)Nc3ccccc31)[C@H]2c1ccccc1OCCO`, for which the results for the composite z-score (in test [1]; with XIP peptide (Xip251-270)) were 1.18 (inactive) and 0.758, respectively. In addition, the z-score is -1.08 in test [2], 2 (inactive) in test [3], 0.153 (inactive) in test [4] and 0.65 (inactive) in test [5].
On to `COC(=O)C(CC#Cc1ccc2c(c1)[C@]1(C(=O)N2)[C@H](c2ccc(OCCO)cc2)N2[C@H](c3ccccc3)[C@H](c3ccccc3)OC(=O)[C@H]2[C@@H]1C(N)=O)C(=O)OC`, for which the composite z-score in test [1] was 0.372 (inactive); with XIP peptide (Xip251-270) it was 0.657. Further, the z-score in test [2] was -0.983; in test [3], -1.34 (inactive); in test [4], -0.143 (inactive); in test [5], -0.303 (inactive).
For `O=C1O[C@H](c2ccccc2)[C@H](c2ccccc2)N2[C@H]1[C@@H](C(=O)O)[C@]1(C(=O)Nc3ccc(C#CC4(O)CCCCCC4)cc31)[C@H]2c1ccccc1OCCO`, the composite z-score in test [1] is 0.168 (inactive); with XIP peptide (Xip251-270), 0.779. Further, the z-score is -0.21 in test [2], -5.71 (inactive) in test [3], 0.152 (inactive) in test [4] and 0.579 (inactive) in test [5].
In the case of `Cc1ccc(S[C@]2(C(=O)NC(C)C)CC(=O)N(Cc3ccccc3)[C@@H]2c2ccc(CO)cc2)cc1`, the composite z-score in test [1] is 1.13 (inactive); in the test on XIP peptide (Xip251-270), 0.123. For the same compound, the z-score in test [2] was 0.14; in test [3], -1.54 (inactive); in test [4] it was -0.412 (inactive); in test [5], -0.32 (inactive).
Turning to `CN(C)CCCCNC(=O)[C@H]1C[C@H]2C(=O)N[C@@H](CCCCN(C)C)C(=O)N2[C@H]1c1ccc(O)cc1`, the composite z-score in test [1] is 0.0043 (inactive); in the test on XIP peptide (Xip251-270), 0.269. The z-score was -0.435 in test [2], 0.0335 (inactive) in test [3], -1.63 (inactive) in test [4] and -1.46 (inactive) in test [5].
Consider `CCCCC=C[C@@H](NC(=O)C(C)(C)C)c1ccccc1`, for which the figures for the composite z-score (in test [1]; with XIP peptide (Xip251-270)) were 1.38 (inactive) and 0.324, respectively. In addition, the z-score in test [2] was -0.501; in test [3] it was -0.258 (inactive); in test [4], 0.579 (inactive); in test [5] it was -0.124 (inactive).
As for `C=CCN1C(=O)[C@]2(O[C@H](CCO)[C@@H]([Si](C)(C)c3ccc(OC)cc3)[C@@H]2C)c2cc(N3C(=O)c4ccccc4Oc4ccccc43)ccc21`, the composite z-score was 0.297 (inactive) in test [1] and 0.671 with XIP peptide (Xip251-270). In addition, the z-score is -2.42 in test [2], -4.93 (inactive) in test [3], -1.05 (inactive) in test [4] and -1.5 (inactive) in test [5].
In the case of `CC(C)Cc1ccc(CN2CC[C@@H](NC(=O)c3ccccc3)C2)cc1`, the composite z-score is 0.321 (inactive) in test [1] and 0.447 in the test on XIP peptide (Xip251-270). Further, the z-score in test [2] was -1.68; in test [3], -1.52 (inactive); in test [4], -0.681 (inactive); in test [5], -0.744 (inactive).
In the case of `COC(=O)C(CC#Cc1ccc2c(c1)[C@]1(C(=O)N2)[C@H](C(=O)N2CCN(c3ncccn3)CC2)[C@H]2C(=O)O[C@H](c3ccccc3)[C@H](c3ccccc3)N2[C@@H]1c1ccc(O)cc1)C(=O)OC`, the composite z-score was 0.959 (inactive) in test [1] and 0.782 in the test with XIP peptide (Xip251-270). Further, the z-score in test [2] was -2.28; in test [3], -2.37 (inactive); in test [4], -0.413 (inactive); in test [5], -1.02 (inactive).
